The source made the active and inactive calls. Rule for the calls: active = hit-call score of the fitted dose curve at least 0.9, where 1 is the maximum; inactive = score below 0.9.
Legend:
[1] = read-out: Interleukin-1 alpha (IL1a), IL1A (gene 3552); assay: BSK_KF3CT_IL1a: BioMAP Diversity Plus: KF3CT Assay for Interleukin-1 alpha (IL1a) Biomarker Activity (AID 2283070); settings: primary human keratinocytes with fibroblasts; actives raise or lower the signal
How it was run: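 Chemicals were dosed onto co-cultured human keratinocytes and foreskin fibroblasts, IL-1a was quantified by ELISA at 24 h, and activity was fitted in both directions relative to DMSO controls.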

[2] = read-out: TIMP metallopeptidase inhibitor 2 (TIMP2), TIMP2 (gene 7077); assay: BSK_KF3CT_TIMP2: BioMAP Diversity Plus: KF3CT Assay for TIMP metallopeptidase inhibitor 2 (TIMP2) Biomarker Activity (AID 2283071); settings: primary human keratinocytes with fibroblasts; actives raise or lower the signal
How it was run: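 Cells: human keratinocytes co-cultured with foreskin fibroblasts. Treat with chemical, 24 h. Measure TIMP-2 by ELISA; fit curves bidirectionally vs DMSO baseline.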

[3] = read-out: C-C motif chemokine 2 (Homo sapiens) (UniProt P13500); assay: BSK_KF3CT_MCP1: BioMAP Diversity Plus: KF3CT Assay for Monocyte Chemoattractant Protein 1 (MCP1/CCL2) Biomarker Activity (AID 2283073); settings: primary human keratinocytes with fibroblasts; actives raise or lower the signal
How it was run: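 ELISA readout of MCP-1 after 24 h chemical dosing of a human skin primary co-culture of keratinocytes and foreskin fibroblasts. Activity was fitted in both directions against DMSO.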

[4] = read-out: Matrix Metallopeptidase 9 (MMP9), MMP9 (gene 4318); assay: BSK_KF3CT_MMP9: BioMAP Diversity Plus: KF3CT Assay for Matrix Metallopeptidase 9 (MMP9) Biomarker Activity (AID 2283074); settings: primary human keratinocytes with fibroblasts; actives raise or lower the signal
How it was run: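 Human keratinocyte/foreskin fibroblast co-culture; compound added; 24 h; MMP-9 by ELISA; bidirectional fit vs DMSO baseline.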

CD40, CD40 (gene 958) [5] = assay: BSK_LPS_CD40: BioMAP Diversity Plus: LPS Assay for CD40 Biomarker Activity (AID 2283076); settings: primary human HUVEC with PBMC; actives raise or lower the signal
How it was run: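 Cells were dosed, incubated 24 h, then assayed for CD40 by ELISA. Gain or loss of signal was analysed relative to DMSO controls. The culture paired human umbilical vein endothelium with peripheral blood mononuclear cells.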

[6] = read-out: E-selectin (Homo sapiens) (UniProt P16581); assay: BSK_LPS_Eselectin: BioMAP Diversity Plus: LPS Assay for Eselectin Biomarker Activity (AID 2283077); settings: primary human HUVEC with PBMC; actives raise or lower the signal
How it was run: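 Primary human vascular co-culture (endothelium plus PBMC) was dosed with chemical, then E-selectin quantified by ELISA at 24 h. Endpoint values derive from bidirectional curve fitting relative to DMSO.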

[7] = read-out: Interleukin-8 (IL8), CXCL8 (gene 3576); assay: BSK_LPS_IL8: BioMAP Diversity Plus: LPS Assay for Interleukin-8 (IL8) Biomarker Activity (AID 2283078); settings: primary human HUVEC with PBMC; actives raise or lower the signal
How it was run: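 Readout is IL-8 by ELISA, taken 24 h after compounds were added to LPS-stimulated endothelial/PBMC co-cultures. Both increases and decreases relative to DMSO control were scored through bidirectional fitting.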

[8] = BSK_LPS_SRB: Viability Assessment in the BioMAP Diversity Plus: LPS Assay (AID 2283079); settings: primary human HUVEC with PBMC;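 note: total protein by sulforhodamine B absorbance as a cytotoxicity measure; measured one day after compound addition; fitted in both directions against DMSO so loss or gain of signal counts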
How it was run: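 Readout is SRB absorbance at 560 nm (0.1% stain, TCA-fixed parallel cultures) as a total-protein cytotoxicity measure. Cells: primary human umbilical vein endothelium plus peripheral blood mononuclear cells, 24 h after chemical exposure; DMSO served as baseline.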

[9] = read-out: Interleukin-1 alpha (IL1a), IL1A (gene 3552); assay: BSK_LPS_IL1a: BioMAP Diversity Plus: LPS Assay for Interleukin-1 alpha (IL1a) Biomarker Activity (AID 2283080); settings: primary human HUVEC with PBMC; actives raise or lower the signal
How it was run: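 ELISA read-out of IL-1 alpha from a human primary vascular co-culture (endothelium plus PBMC) under LPS, sampled 24 hours post-dosing. Activity was fitted in both directions relative to DMSO controls.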

[10] = read-out: Monocyte Chemoattractant Protein-1 (MCP1), CCL2 (gene 6347); assay: BSK_LPS_MCP1: BioMAP Diversity Plus: LPS Assay for Monocyte Chemoattractant Protein-1 (MCP1) Biomarker Activity (AID 2283081); settings: primary human HUVEC with PBMC; actives raise or lower the signal
How it was run: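 Human endothelial–PBMC co-cultures were dosed with chemical, then LPS-driven MCP-1 levels were quantified by ELISA at 24 h. Activity in either direction was fitted versus DMSO negative control.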

[11] = BSK_LPS_PGE2: BioMAP Diversity Plus: LPS Assay for Prostaglandin E2 (PGE2) Biomarker Activity (AID 2283082); settings: primary human HUVEC with PBMC; actives raise or lower the signal
How it was run: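 LPS-activated HUVEC/PBMC co-culture; cmpd dosed, 24 h; PGE2 by ELISA; bidirectional fit vs DMSO; SRB (0.1%, TCA-fixed, 560 nm) in parallel plates for overt cytotox.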

[12] = read-out: Macrophage colony-stimulating factor (MCSF), CSF1 (gene 1435); assay: BSK_LPS_MCSF: BioMAP Diversity Plus: LPS Assay for Macrophage colony-stimulating factor (MCSF) Biomarker Activity (AID 2283083); settings: primary human HUVEC with PBMC; actives raise or lower the signal
How it was run: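 ELISA readout of M-CSF after 24 h compound exposure in a human endothelial/PBMC co-culture. Activity, in either direction, is fitted relative to DMSO vehicle.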

[13] = read-out: Tissue Factor, F3 (gene 2152); assay: BSK_LPS_TissueFactor: BioMAP Diversity Plus: LPS Assay for Tissue Factor Biomarker Activity (AID 2283084); settings: primary human HUVEC with PBMC; actives raise or lower the signal
How it was run: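 ELISA signal for cell-surface Tissue Factor (CD142) was read 24 h after compound dosing of an LPS-stimulated human endothelial–PBMC primary co-culture. Gain or loss of signal was scored relative to DMSO.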

[14] = read-out: Tumor necrosis factor (Homo sapiens) (UniProt P01375); assay: BSK_LPS_TNFa: BioMAP Diversity Plus: LPS Assay for Tumour Necrosis Factor alpha (TNFa) Biomarker Activity (AID 2283085); settings: primary human HUVEC with PBMC; actives raise or lower the signal
How it was run: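 Read-out is ELISA of TNFa in primary human endothelial cell–PBMC co-cultures at 24 h after compound. Activity in either direction was fitted against DMSO.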

[15] = read-out: Vascular cell adhesion molecule 1 (VCAM1), VCAM1 (gene 7412); assay: BSK_LPS_VCAM1: BioMAP Diversity Plus: LPS Assay for Vascular cell adhesion molecule 1 (VCAM1) Biomarker Activity (AID 2283086); settings: primary human HUVEC with PBMC; actives raise or lower the signal
How it was run: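 HUVEC + PBMC co-culture, LPS system; compound 24 h; VCAM-1 by ELISA; bidirectional fit vs DMSO control; parallel SRB (0.1%, TCA-fixed, 560 nm) for cytotoxicity.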

CD38, CD38 (gene 952) = assay: BSK_SAg_CD38: BioMAP Diversity Plus: SAg Assay for CD38 Biomarker Activity (AID 2283087); settings: primary human HUVEC with PBMC; actives raise or lower the signal
How it was run: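 Human HUVEC plus PBMC co-culture stimulated with superantigen; CD38 measured by ELISA 24 h after chemical dosing. Fluorescence read-out, bidirectional fit against DMSO; cytotoxicity tracked in parallel by SRB and Alamar Blue.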

CD40, CD40 (gene 958) [16] = assay: BSK_SAg_CD40: BioMAP Diversity Plus: SAg Assay for CD40 Biomarker Activity (AID 2283088); settings: primary human HUVEC with PBMC; actives raise or lower the signal
How it was run: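 Compounds were dosed onto a human primary endothelial–PBMC co-culture, and after 24 h CD40 was quantified by ELISA using a fluorescence signal. Activity in either direction was fitted relative to DMSO.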

CD69, CD69 (gene 969) = assay: BSK_SAg_CD69: BioMAP Diversity Plus: SAg Assay for CD69 Biomarker Activity (AID 2283089); settings: primary human HUVEC with PBMC; actives raise or lower the signal
How it was run: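 Endothelial/PBMC co-culture; chemical added; 24 h incubation; CD69 ELISA with fluorescence detection; bidirectional fit vs DMSO.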

Measured: outcome

E-selectin (Homo sapiens), sequence (P16581 whole entry, looked up): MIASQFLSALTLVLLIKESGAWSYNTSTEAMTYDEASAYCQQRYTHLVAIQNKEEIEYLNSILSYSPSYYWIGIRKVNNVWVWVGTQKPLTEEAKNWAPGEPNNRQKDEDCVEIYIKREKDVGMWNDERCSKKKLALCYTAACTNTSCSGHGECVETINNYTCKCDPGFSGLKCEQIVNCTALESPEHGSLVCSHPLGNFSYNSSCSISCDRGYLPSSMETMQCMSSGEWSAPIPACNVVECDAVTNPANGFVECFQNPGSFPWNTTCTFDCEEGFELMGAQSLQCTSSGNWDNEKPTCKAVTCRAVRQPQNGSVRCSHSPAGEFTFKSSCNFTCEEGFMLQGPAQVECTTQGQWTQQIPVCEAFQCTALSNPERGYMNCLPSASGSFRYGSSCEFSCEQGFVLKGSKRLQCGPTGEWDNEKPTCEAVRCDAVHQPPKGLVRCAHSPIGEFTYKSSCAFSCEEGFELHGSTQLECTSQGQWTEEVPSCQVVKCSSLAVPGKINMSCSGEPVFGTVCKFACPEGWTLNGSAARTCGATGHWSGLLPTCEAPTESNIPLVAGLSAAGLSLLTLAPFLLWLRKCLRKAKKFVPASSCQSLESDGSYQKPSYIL
Tumor necrosis factor (Homo sapiens), sequence (P01375 whole entry, looked up): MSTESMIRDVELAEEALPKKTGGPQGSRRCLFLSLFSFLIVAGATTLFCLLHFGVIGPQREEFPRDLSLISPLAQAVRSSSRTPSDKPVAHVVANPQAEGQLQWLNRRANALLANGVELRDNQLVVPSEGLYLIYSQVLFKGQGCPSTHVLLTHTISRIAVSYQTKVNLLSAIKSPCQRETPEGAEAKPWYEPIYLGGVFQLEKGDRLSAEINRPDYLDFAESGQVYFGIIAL

OCCCCC(F)(F)C(F)(F)C(F)(F)C(F)(F)F
inactive: [1] | [2] | [3] | [4] | CD40, CD40 (gene 958) [5] | [6] | [7] | [8] | [9] | [10] | [11] | [12] | [13] | [14] | [15] | CD38, CD38 (gene 952) | CD40, CD40 (gene 958) [16] | CD69, CD69 (gene 969)

COC(F)(C(F)F)C(F)(F)F (centres undefined)
inactive: [1] | [2] | [3] | [4] | CD40, CD40 (gene 958) [5] | [6] | [7] | [8] | [9] | [10] | [11] | [12] | [13] | [14] | [15] | CD38, CD38 (gene 952) | CD40, CD40 (gene 958) [16] | CD69, CD69 (gene 969)

FC(F)(F)C(F)(F)C(F)(F)CC1CO1 (centres undefined)
inactive: [1] | [2] | [3] | [4] | CD40, CD40 (gene 958) [5] | [6] | [7] | [8] | [9] | [10] | [11] | [12] | [13] | [14] | [15] | CD38, CD38 (gene 952) | CD40, CD40 (gene 958) [16] | CD69, CD69 (gene 969)
